# This is one part of a sample in which the strongest signals are shown more often than they occur.
# Tests used:
# Experiment in all cases: glycan array binding signal (z-score within array); higher = stronger binding
# Settings in all cases: glycan notation: IUPAC condensed, linker removed; mutation: G182A
# Fuc(a1-2)Gal(b1-4)GlcNAc = molecular target: Fuc(a1-2)Gal(b1-4)GlcNAc
# Method in brief: (§1)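 Negative Z-scores can be read as non-binding. The Z-score is calculated within each array and then averaged across arrays of one protein sequence at different concentrations or buffers and across linkers. Arrays, 3228 in all, were curated from the Consortium for Functional Glycomics database and kept only where the protein sequence was available.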
# [1] = molecular target: Fuc(a1-2)Gal(b1-4)GlcNAc(b1-3)Gal(b1-4)GlcNAc(b1-3)Gal(b1-4)GlcNAc
# Method in brief: as §1
# [2] = molecular target: Fuc(a1-2)Gal(b1-4)GlcNAc(b1-3)GalNAc
# Method in brief: as §1
# [3] = molecular target: Fuc(a1-2)[Gal(a1-3)]Gal(b1-4)GlcNAc
# Method in brief: as §1
# [4] = molecular target: Fuc(a1-2)[Gal(a1-3)]Gal(b1-4)GlcNAc(b1-2)Man(a1-3)[Fuc(a1-2)[Gal(a1-3)]Gal(b1-4)GlcNAc(b1-2)Man(a1-6)]Man(b1-4)GlcNAc(b1-4)GlcNAc
# Method in brief: as §1
# [5] = molecular target: Fuc(a1-2)[GalNAc(a1-3)]Gal(b1-4)GlcNAc(b1-2)Man(a1-3)[Fuc(a1-2)[GalNAc(a1-3)]Gal(b1-4)GlcNAc(b1-2)Man(a1-6)]Man(b1-4)GlcNAc(b1-4)GlcNAc
# Method in brief: as §1
# [6] = molecular target: Fuc(a1-2)[GalNAc(a1-3)]Gal(b1-4)GlcNAc(b1-3)Gal(b1-4)GlcNAc(b1-3)Gal(b1-4)GlcNAc
# Method in brief: as §1
# [7] = molecular target: Fuc(a1-3)[Gal(b1-4)]GlcNAc(b1-2)Man(a1-3)[Fuc(a1-3)[Gal(b1-4)]GlcNAc(b1-2)Man(a1-6)]Man(b1-4)GlcNAc(b1-4)GlcNAc
# Method in brief: as §1
# [8] = molecular target: Fuc(a1-3)[Gal(b1-4)]GlcNAc(b1-3)Gal(b1-3)[Fuc(a1-4)]GlcNAc
# Method in brief: as §1
# Gal(a1-3)GalNAc = molecular target: Gal(a1-3)GalNAc
# Method in brief: as §1
# Gal(a1-4)Gal(b1-4)Glc = molecular target: Gal(a1-4)Gal(b1-4)Glc
# Method in brief: as §1
# [9] = molecular target: Gal(b1-3)GalNAc(b1-4)Gal(b1-4)Glc
# Method in brief: as §1
# [10] = molecular target: Gal(b1-4)GlcNAc(b1-2)Man(a1-6)[Man(a1-3)]Man(b1-4)GlcNAc(b1-4)GlcNAc
# Method in brief: as §1
# [11] = molecular target: Gal(b1-4)GlcNAc(b1-3)Gal(b1-4)GlcNAc(b1-3)Gal(b1-4)GlcNAc
# Method in brief: as §1
# [12] = molecular target: Gal(b1-4)GlcNAc(b1-6)Gal(b1-4)GlcNAc
# Method in brief: as §1
# [13] = molecular target: Gal3S(b1-3)[Fuc(a1-4)]GlcNAc
# Method in brief: as §1
# GalNAc(a1-3)Gal = molecular target: GalNAc(a1-3)Gal
# Method in brief: as §1
# [14] = molecular target: GalNAc(b1-3)Gal(a1-6)Gal(b1-4)Glc
# Method in brief: as §1
# [15] = molecular target: GlcNAc(a1-4)Gal(b1-4)GlcNAc(b1-3)Gal(b1-4)GlcNAc(b1-3)Gal(b1-4)GlcNAc
# Method in brief: as §1
# [16] = molecular target: GlcNAc(b1-3)Gal(b1-4)GlcNAc(b1-3)Gal(b1-4)GlcNAc
# Method in brief: as §1
# GlcNAc3Prop(b1-4)GlcNAc = molecular target: GlcNAc3Prop(b1-4)GlcNAc
# Method in brief: as §1
# Man(a1-2)Man(a1-3)Man = molecular target: Man(a1-2)Man(a1-3)Man
# Method in brief: as §1
# [17] = molecular target: Man(a1-2)Man(a1-3)[Man(a1-2)Man(a1-6)]Man
# Method in brief: as §1
# [18] = molecular target: Neu5Ac(a2-3)Gal(b1-3)[Fuc(a1-4)]GlcNAc(b1-3)Gal(b1-3)[Fuc(a1-4)]GlcNAc
# Method in brief: as §1
# [19] = molecular target: Neu5Ac(a2-3)Gal(b1-4)GlcNAc(b1-2)Man(a1-3)[Neu5Ac(a2-6)Gal(b1-4)GlcNAc(b1-2)Man(a1-6)]Man(b1-4)GlcNAc(b1-4)GlcNAc
# Method in brief: as §1
# Neu5Ac(a2-3)GalNAc = molecular target: Neu5Ac(a2-3)GalNAc
# Method in brief: as §1
# Neu5Ac(a2-6)Gal(b1-4)Glc = molecular target: Neu5Ac(a2-6)Gal(b1-4)Glc
# Method in brief: as §1
# [20] = molecular target: Neu5Ac(a2-6)Gal(b1-4)GlcNAc
# Method in brief: as §1
# [21] = molecular target: Neu5Ac(a2-6)Gal(b1-4)GlcNAc(b1-3)GalNAc
# Method in brief: as §1
# [22] = molecular target: Neu5Ac(a2-6)GlcNAc(b1-4)GlcNAc(b1-4)GlcNAc
# Method in brief: as §1
# [23] = molecular target: Neu5Ac(a2-8)Neu5Ac(a2-8)Neu5Ac(a2-3)[GalNAc(b1-4)]Gal(b1-4)Glc
# Method in brief: as §1
# [24] = molecular target: Neu5Ac9Ac(a2-6)Gal(b1-4)GlcNAc
# Method in brief: as §1
# Neu5Gc(a2-3)Gal(b1-4)Glc = molecular target: Neu5Gc(a2-3)Gal(b1-4)Glc
# Method in brief: as §1
binder,measurement,setting,value
"Gal 3 (Homo sapiens), P17931 (protein) MADNFSLHDALSGSGNPNPQGWPGAWGNQPAGAGGYPGASYPGAYPGQAPPGAYPGQAPPGAYHGAPGAYPGAPAPGVYPGPPSGPGAYPSSGQPSAPGAYPATGPYGAPAGPLIVPYNLPLPGGVVPRMLITILGTVKPNANILDFQRGNDVAFHFNPRFNENNRRVIVCNTKLDNNWAREERQSVFPFESGKPFKIQVLVEPDHFKVAVNDAHLLQYNHRVKKLNEISKLGISGDIDLTSASYTMI",glycan array binding signal (z-score),Fuc(a1-2)Gal(b1-4)GlcNAc,-0.188
same,glycan array binding signal (z-score),[1],5.12
same,glycan array binding signal (z-score),[2],-0.187
same,glycan array binding signal (z-score),[3],1.68
same,glycan array binding signal (z-score),[4],9.17
same,glycan array binding signal (z-score),[5],5.25
same,glycan array binding signal (z-score),[6],6.29
same,glycan array binding signal (z-score),[7],-0.191
same,glycan array binding signal (z-score),[8],-0.188
same,glycan array binding signal (z-score),Gal(a1-3)GalNAc,-0.185
same,glycan array binding signal (z-score),Gal(a1-4)Gal(b1-4)Glc,-0.192
same,glycan array binding signal (z-score),[9],-0.189
same,glycan array binding signal (z-score),[10],-0.197
same,glycan array binding signal (z-score),[11],7.13
same,glycan array binding signal (z-score),[12],-0.196
same,glycan array binding signal (z-score),[13],-0.186
same,glycan array binding signal (z-score),GalNAc(a1-3)Gal,-0.192
same,glycan array binding signal (z-score),[14],-0.19
same,glycan array binding signal (z-score),[15],9.32
same,glycan array binding signal (z-score),[16],4.53
same,glycan array binding signal (z-score),GlcNAc3Prop(b1-4)GlcNAc,-0.182
same,glycan array binding signal (z-score),Man(a1-2)Man(a1-3)Man,-0.189
same,glycan array binding signal (z-score),[17],-0.189
same,glycan array binding signal (z-score),[18],-0.187
same,glycan array binding signal (z-score),[19],-0.168
same,glycan array binding signal (z-score),Neu5Ac(a2-3)GalNAc,-0.192
same,glycan array binding signal (z-score),Neu5Ac(a2-6)Gal(b1-4)Glc,-0.183
same,glycan array binding signal (z-score),[20],-0.177
same,glycan array binding signal (z-score),[21],-0.143
same,glycan array binding signal (z-score),[22],-0.191
same,glycan array binding signal (z-score),[23],-0.167
same,glycan array binding signal (z-score),[24],-0.189
same,glycan array binding signal (z-score),Neu5Gc(a2-3)Gal(b1-4)Glc,-0.195

# — the supplement of paper PMC8728848
